“And” between values parts separate entries of the source, which are not always exact repeats. Equal values may be shown once. In all, about 5,500 compounds went through this assay and about 2,000 (36%) were called active. About 18% were inconclusive and are not listed. Cut-off read from the data, not from the text of the source: active = normalized growth mostly below about 0.91 (no sharp cut-off); inconclusive = no clear call, values can overlap the other calls; inactive = mostly above about 0.92. The list shows a part of the results.
Assay: chemical genetic growth profiling, strain panel (AID 1159580);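 note: tested at 20 µM; growth read once vehicle control cultures reached saturation at 30 °C; 1 = growth at the plate median or of vehicle wells; lower values mean less growth of the strain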
Settings: S. cerevisiae deletion strains, growth OD

Measured: normalized growth

Nc1c2c(nc3ccccc13)CCCC2
inactive: locus YAL013W, strain DEP1, hits give low values 1.02 | locus YAL021C, strain ccr4, hits give low values 0.985 | locus YAL026C, strain drs2, hits give low values 0.975 | locus YAL030W, strain snc1, hits give low values 1.01 | locus YAL040C, strain CLN3, hits give low values 1.02 | locus YBL061C, strain skt5, hits give low values 0.984 | locus YBR009C, strain hhf1, hits give low values 0.978 | locus YBR021W, strain FUR4, hits give low values 0.853 | locus YBR023C, strain chs3, hits give low values 0.993 | locus YBR171W, strain sec66, hits give low values 0.959 | locus YBR229C, strain ROT2, hits give low values 1.02 | locus YBR231C, strain swc5, hits give low values 0.981 | locus YBR279W, strain paf1, hits give low values 1 | locus YCL011C, strain gbp2, hits give low values 1 | locus YCL016C, strain dcc1, hits give low values 1.01 | locus YCL029C, strain bik1, hits give low values 1.02 | locus YCL069W, strain vba3, hits give low values 0.989 | locus YCR088W, strain abp1, hits give low values 0.993 | locus YDL005C, strain med2, hits give low values 0.977 | locus YDL035C, strain GPR1, hits give low values 1.01 | locus YDL040C, strain nat1, hits give low values 0.989 | locus YDL074C, strain BRE1, hits give low values 1.01 | locus YDL101C, strain DUN1, hits give low values 1.02 | locus YDL134C, strain PPH21, hits give low values 1 | locus YDL185W, strain tfp1, hits give low values 1.01 | locus YDL192W, strain arf1, hits give low values 1.01 | locus YDR001C, strain nth1, hits give low values 0.983 | locus YDR069C, strain doa4, hits give low values 0.936 | locus YDR101C, strain arx1, hits give low values 1.02 | locus YDR137W, strain rgp1, hits give low values 1.02 | locus YDR150W, strain NUM1, hits give low values 1.02 and 0.999 | locus YDR159W, strain sac3, hits give low values 0.939 | locus YDR162C, strain NBP2, hits give low values 1.02 | locus YDR195W, strain ref2 0.963 | locus YDR297W, strain sur2, hits give low values 0.986 | locus YDR318W, strain mcm21, hits give low values 1.01 | locus YDR334W, strain swr1, hits give low values 0.974 | locus YDR335W, strain msn5, hits give low values 0.992 | locus YDR388W, hits give low values 1 | locus YDR392W, strain spt3, hits give low values 0.939 | locus YDR502C, strain sam2, hits give low values 1.02 | locus YEL003W, strain gim4, hits give low values 0.973 | locus YEL037C, strain rad23, hits give low values 0.978 | locus YEL061C, strain CIN8 (second series), hits give low values 0.983 | locus YEL061C, strain CIN8, hits give low values 1.01 | locus YER002W, strain NOP16, hits give low values 0.997 | locus YER015W, strain faa2, hits give low values 0.987 | locus YER016W, strain bim1, hits give low values 0.994 | locus YER110C, hits give low values 1.02 | locus YER111C, strain swi4, hits give low values 0.988 | locus YER155C, strain BEM2 (second series), hits give low values 0.902 | locus YER155C, strain BEM2, hits give low values 1 | locus YER167W, strain BCK2, hits give low values 1.01 | locus YFR010W, strain ubp6, hits give low values 0.944 | locus YGL078C, strain dbp3, hits give low values 1.02 | locus YGL086W, strain mad1, hits give low values 1.01 | locus YGL167C, strain pmr1, hits give low values 0.978 | locus YGL173C, strain kem1, hits give low values 0.958 | locus YGL227W, strain vid30, hits give low values 0.993 | locus YGL240W, strain doc1, hits give low values 0.946 | locus YGL248W, strain PDE1, hits give low values 1.02 | locus YGL253W, strain hxk2, hits give low values 0.96 | locus YGR078C, strain PAC10, hits give low values 0.992 | locus YGR135W, strain pre9, hits give low values 0.987 | locus YGR229C, strain SMI1, hits give low values 1.02 | locus YGR252W, strain gcn5, hits give low values 0.977 | locus YHR013C, strain ard1, hits give low values 0.867 | locus YHR027C, strain rpn1, hits give low values 0.968 | locus YHR030C, strain SLT2, hits give low values 1.01 and 0.987 | locus YHR079C, strain IRE1 (second series), hits give low values 1.02 | locus YHR079C, strain IRE1, hits give low values 1 | locus YHR094C, strain hxt1, hits give low values 1.02 | locus YHR129C, strain ARP1, hits give low values 1.02 | locus YHR142W, strain chs7, hits give low values 1 | locus YHR200W, strain rpn10, hits give low values 1.01 | locus YIL066C, strain RNR3, hits give low values 1.02 | locus YIL073C, strain SPO22, hits give low values 1.14 | locus YIL125W, strain kgd1, hits give low values 1.02 | locus YIR030C, strain dcg1, hits give low values 1.02 | locus YJL092W, strain hpr5, hits give low values 0.983 | locus YJL095W, strain BCK1 (second series), hits give low values 0.991 | locus YJL095W, strain BCK1, hits give low values 1.01 and 1 | locus YJL115W, strain asf1, hits give low values 0.981 | locus YJL129C, strain trk1, hits give low values 0.997 | locus YJL134W, strain LCB3, hits give low values 1.01 | locus YJL154C, strain vps35, hits give low values 0.974 | locus YJL164C, strain tpk1, hits give low values 1.01 | locus YJL166W, strain qcr8, hits give low values 0.992 | locus YJL168C, strain set2, hits give low values 1.01 | locus YJL187C, strain SWE1 (second series), hits give low values 1.01 | locus YJR043C, strain POL32, hits give low values 1.04 | locus YJR066W, strain TOR1, hits give low values 0.987 | locus YJR075W, strain HOC1, hits give low values 0.976 | locus YKL009W, strain mrt4, hits give low values 1.01

Reference: PubChem BioAssay AID1159580 (chemical genetic matrix, 2015)
